In PubChem BioAssay AID624330 (Southern Research Specialized Biocontainment Screening …, 2012):
The campaign covered roughly 340,000 compounds. About 2,100 (0.62%) were called active.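 Rule for the calls: active = first-screen hits whose inhibition reached a set limit at any dose in the follow-up dose series; inconclusive = inhibition above the set first-screen limit but never retested; inactive = the rest.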 A selection follows. Results with a measured potency or affinity are listed apart.

Target: Rac GTPase-activating protein 1 (Homo sapiens) (UniProt Q9H0H5)
Experiment: MgcRacGAP GTPase-activating activity inhibitors, confirmation, biochemical, ADP Hunter fluorescence, primary and confirmatory (AID 624330);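 note: fluorescence reports GDP produced by GAP-driven GTP hydrolysis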
Details: MgcRacGAP-stimulated Rac1 GTP hydrolysis, at 30 µM, stronger effect = higher value, GST-tagged Rac1 F28L mutant substrate

Chain of Rac GTPase-activating protein 1 (Homo sapiens) (Q9H0H5 whole entry, looked up): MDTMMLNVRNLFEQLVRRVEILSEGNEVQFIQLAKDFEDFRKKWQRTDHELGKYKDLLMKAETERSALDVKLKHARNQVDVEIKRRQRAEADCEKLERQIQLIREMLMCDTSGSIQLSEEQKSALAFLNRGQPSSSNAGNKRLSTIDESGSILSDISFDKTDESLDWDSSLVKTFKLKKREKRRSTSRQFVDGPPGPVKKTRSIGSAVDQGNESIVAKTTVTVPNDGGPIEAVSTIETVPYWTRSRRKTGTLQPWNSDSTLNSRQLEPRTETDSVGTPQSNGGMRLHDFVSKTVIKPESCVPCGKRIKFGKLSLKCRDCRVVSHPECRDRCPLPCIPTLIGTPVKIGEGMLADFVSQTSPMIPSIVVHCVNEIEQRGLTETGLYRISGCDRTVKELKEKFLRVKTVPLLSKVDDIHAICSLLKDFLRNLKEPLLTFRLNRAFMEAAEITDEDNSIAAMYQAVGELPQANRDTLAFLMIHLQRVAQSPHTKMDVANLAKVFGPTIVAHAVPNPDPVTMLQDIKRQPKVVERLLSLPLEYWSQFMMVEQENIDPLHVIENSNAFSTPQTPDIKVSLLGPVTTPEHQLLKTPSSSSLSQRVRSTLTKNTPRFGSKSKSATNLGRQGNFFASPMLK

inhibition, inactive:
CCOc1ccccc1NC(=O)C(OC(=O)C1CC1)c1ccccc1 (centres undefined) -2.99%
CCOc1ccccc1NC(=O)C(NCCc1ccc(OC)cc1)c1ccccc1 (centres undefined) -0.19%
CCOc1ccccc1NC(=O)C(OC(=O)c1ccccc1)c1ccccc1 (centres undefined) 12.2%
CN(C)CCNC(C(=O)Nc1cc(Cl)cc(Cl)c1)c1ccccc1 (centres undefined) 5.37%
CCOc1ccccc1NC(=O)C(NCC1CCCCC1)c1ccccc1 (centres undefined) 4.44%
CCC(C(=O)Nc1cccc(C(F)(F)F)c1)c1ccccc1 (centres undefined) 17.9%
CC(NC(=O)c1ccco1)C(=O)N1CCCCC1 (centres undefined) 3.98%
O=C(COC(=O)c1cccnc1Cl)NC1CCCCC1 4.82%
CC(C)Cc1cc(C(=O)N2CCN(c3ccc(F)cc3)CC2)no1 0.62%
COc1cccc(C(=O)NC(=S)Nc2ccccc2N2CCOCC2)c1 6.71%
COc1ccc(C)cc1S(=O)(=O)N1CCC(C(=O)NCCc2ccccc2)CC1 14.5%
COC(=O)c1ccc(Cl)c(NC(=O)CSc2nnc(-c3ccncc3)o2)c1 4.07%
OC1CCN(Cc2cn(Cc3ccccc3)nc2-c2cc3ccccc3o2)CC1 5.47%
O=C(Nc1ccc(Cl)cc1)Nc1nnc(CSCc2ccccc2Cl)s1 12.1%
CN(C(=O)COc1ccccc1)c1ccc([N+](=O)[O-])cc1 7.5%
Cc1ccccc1OCCNC(=O)c1ccco1 3.61%
Cc1ccc(C(=O)NCC(C)NC(=O)c2ccc(C)c(C)c2)cc1C (centres undefined) 4.02%
CCOc1ccc(N2CC(C(=O)NCc3ccco3)CC2=O)cc1 (centres undefined) -1.21%
Cc1onc(-c2ccccc2)c1C(=O)NC(=S)NNC(=O)c1ccncc1 0.31%
CCCN(C(=O)Cc1csc(-c2ccccc2)n1)C1CCS(=O)(=O)C1 (centres undefined) 4.87%
CCOC(=O)c1c(NC(=O)CN2CCN(C)CC2)sc(C(=O)Nc2ccccc2)c1C 8.53%
CCOC(=O)c1c(NC(=O)CSc2cccc[n+]2[O-])sc(C(=O)Nc2ccccc2)c1C 7.58%
CCOc1ccc(S(=O)(=O)Nc2ccccc2C(=O)Nc2ccccc2N2CCOCC2)cc1 1.24%
Cc1ccc(OC(=O)c2cccc(S(=O)(=O)N3CCN(C)CC3)c2)c(Br)c1 10%
CCOc1ccc(C2NC(=O)C(C#N)=C(S)N2c2ccc(C)cc2)cc1OC (centres undefined) 51%
COc1ccc(N2C(S)=C(C#N)C(=O)NC2c2ccc(OC)c(OC)c2)cc1 (centres undefined) 29%
Cc1cc(C)c2[nH]c(=O)c(CN(CC3CCCO3)C(=S)NCc3ccco3)cc2c1 (centres undefined) 10.7%
CN(CC(=O)Nc1ccc(S(=O)(=O)N2CCCC2)cc1)Cc1cccc(Cl)c1Cl 4.27%
Cc1ccc(CN2CC(C(=O)Nc3nc(C)cs3)CC2=O)cc1 (centres undefined) -0.43%
CCn1c2ccccc2c2cc(NC(=O)CN3CCCC3)ccc21 5.72%
COc1ccc(OCC#CCNC(C)(C)C)cc1 18%
CC(C)NCC(O)COCCOc1ccc(Cl)cc1 (centres undefined) -1.4%
Clc1ccc(OCCCCN2CCCCC2)cc1 28.9%
OC(COc1ccc(Cl)cc1)CN1CCCCC1 (centres undefined) -6.24%
CN(C)CCCNc1ncnc2oc(-c3ccccc3)c(-c3ccccc3)c12 10.3%
COc1ccccc1NC(=O)Cn1c(C)nc2c(sc(=S)n2Cc2ccco2)c1=O 8.75%
COC(=O)[C@H]1C[C@H]1[C@@H](NC(=O)c1ccc[nH]1)c1ccccc1 -1.4%
CC(=O)c1ccc(N2CCN(CC(=O)NCc3ccccc3)CC2)cc1 6.75%
CN(Cc1ccccc1)c1nc2c(c(=O)[nH]c(=O)n2C)n1CCOc1ccccc1 13.5%
O=c1/c(=C/c2ccccn2)sc2nc3ccccc3n12 6.92%
Cc1ccc2c(nc3s/c(=C\c4ccc(-c5ccccc5C(=O)O)o4)c(=O)n32)c1C 19.4%
CC1(C)CC(=O)C(N=Nc2ccc(-c3ccccc3)cc2)=C(O)C1 9.24%
CC1(C)OC(=O)C(=CNCCc2ccc(O)cc2)C(=O)O1 17.2%
O=C(Cn1nnc(-c2ccc(Cl)cc2)n1)NC1CCS(=O)(=O)C1 (centres undefined) 9.8%
O=[N+]([O-])c1ccc(S(=O)Cc2ccccc2)c([N+](=O)[O-])c1 (centres undefined) 4.1%
N#Cc1c(N)n(Cc2ccccc2)c(=O)c2cc([N+](=O)[O-])ccc12 9.07%
O=c1c2c([N+](=O)[O-])cc([N+](=O)[O-])cc2sn1Cc1ccccc1 31%
O=C1c2ccc([N+](=O)[O-])cc2S(=O)(=O)N1Cc1ccccc1 11.7%
CCOC(=O)C(=CNc1ccc(O)c(C(=O)OC)c1)C(=O)OCC 17%
Cc1c(C(=O)COC(C)(C)C)[nH]c2ccccc12 8.87%
O=C(NNC1OC(CO)C(O)C(O)C1O)c1cccc(Br)c1 (centres undefined) 0.41%
COc1ccc(N/C=C/C(=O)C(C)(C)C)cc1 16.3%
CC(=O)Nc1ccc(N/C=C/C(=O)C(C)(C)C)cc1 7.27%
O=C(O)CCCn1ccc2cc(S(=O)(=O)N3CCCC3)ccc21 4.17%
Cc1cc(Br)ccc1OCCOCCN1CCCC1 21.4%
Clc1ccc(OCCCN2CCCCC2)c(Br)c1 27.6%
CC1CCN(CCCOc2ccc(Cl)cc2Br)CC1 20.7%
Cc1cc(Br)ccc1OCCN1CCCC1 31.4%
CCC(=NCc1ccccc1)C1=C(O)C(C(=O)OC)C(C)(C)CC1=O (centres undefined) 2.32%
COC(=O)C1C(O)=C(C=Nc2ccccc2)C(=O)CC1(C)C (centres undefined) -0.8%
CCCCC(=Nc1ccc(N)cc1)C1=C(O)C(C(=O)OC)C(C)(C)CC1=O (centres undefined) 28.1%
COC(=O)C1C(O)=C(C=Nc2ccc3ccccc3c2)C(=O)CC1(C)C (centres undefined) 4.62%
CCCC(=Nc1ccccc1)C1=C(O)C(C(=O)OC)C(C)(C)CC1=O (centres undefined) -1.06%
CCCC(=O)C1=C(O)C(C(=O)OC)C(C)(C)CC1=Nc1ccc(N)cc1 (centres undefined) 7.34%
